Compound activity deposited in PubChem BioAssay by National Center for Advancing Translational Sciences (NCATS).
Shiga toxin inh – inhibitors of Shiga toxin in Vero cells. 290,000 tested, 9.2% active. Vero cells, Shiga toxin protein synthesis inhibition reporter. AID 2315. inhibition, % at 38.7 µM; in the data active means inhibition mostly above about 28%, no sharp cut-off; inactive means mostly below about 43%; further: 0% is about no effect
CHX counter – affects cycloheximide protein synthesis inhibition readout, counter-screen | 300,000 tested, 12% active | max response, % | cell reporter, cycloheximide protein synthesis inhibition counterscreen; in the data active means max response mostly above about 13%, no sharp cut-off; inactive means mostly below about 14%; further: read at 38.3 µM for the half of the compounds with a filed dose; 0% is about no effect
Pf growth 96h – P. falciparum growth inhibition at 96 hour, primary screen for plastid delayed-death inhibitors; P. falciparum luciferase reporter growth, 96 h; Potency, µM (highest dose often 28.7 µM), for the others: top-dose activity change, negative = inhibition, usual class: inhibitors; 320,000 tested, 6.9% active; AID 504834; further: potency means the concentration at half of the fitted maximal effect; on the % scale 0 is the no-effect control and ±100 the full control effect
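Luminescence readout: decreased luciferase signal marks inhibited growth of reporter-expressing P. falciparum in infected red cells (2% hematocrit, 0.05% parasitemia final), exposed to compound two generations (96 h, 37 C, 5% CO2).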
Pf growth 48h – P. falciparum growth inhibition at 48 hours (one generation); P. falciparum luciferase growth in erythrocytes, 48 h; Potency, µM (series often up to 28.7 µM), without a hit: top-dose activity change, negative = inhibition, most hits filed as inhibitors; 310,000 tested, 5.9% active; AID 504832; further: potency means the concentration at half of the fitted maximal effect; on the % scale 0 is the no-effect control and ±100 the full control effect
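In quantitative HTS format, infected erythrocytes bearing luciferase-reporter parasites were treated for a single generation at 37 C. Luminescence after adding detection reagent served as the growth measure.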
NS1 function inh – inhibitors of influenza NS1 protein function. Potency, µM (series often up to 46.1 µM), for the others: at the top dose activity, positive = more growth. 270,000 tested, 0.4% active; calls by dose curve; further: potency means the concentration at half of the fitted maximal effect; actives are rising curves; nearly all actives have a fitted effect of over 50% in size
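A cell-based growth assay was used: compounds that relieve NS1-induced slow growth of budding yeast raise OD600. Assay medium was yeast nitrogen base with ammonium sulphate and -URA supplement, pH 6.0, with 2% galactose.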
Active calls of the source: *; i = inactive; ? = inconclusive; . = not tested or not shown; [ ] = remark or other dose. Compounds with a hit are over-represented: about 21% of the library has one in this group of screens. Unless noted, the call rests on the fitted dose curve; in most records, active means well fitted inhibition curve with a large enough effect; inconclusive means small, poorly fitted or top-dose-only effect, or another doubt; inactive means no such curve, though single readings can be large or run the other way.

SMILES	Shiga toxin inh	CHX counter	Pf growth 96h	Pf growth 48h	NS1 function inh
CC(C)(C)c1ccc(C(=O)NNC(=O)c2ccncc2)cc1	-3	0	49%	23%	7%
OCc1nc2ccccc2n1CCCOc1ccc(Br)cc1	40*	21*	.	19%	-60%
COc1cccc(NC(=O)COC(=O)Cn2c(C)csc2=O)c1	.	.	2%	-3%	.
COCCCn1c(SCCc2ccccc2)nc2cc(OC)c(OC)cc2c1=N	-8	1	9.3µM*	12µM*	.
Cc1cccc(NC(=O)c2onc3c2CCCC3)n1	23	33*	76%	0%	-10%
CCOC(=O)c1cn2nc(SCc3ccccc3)nc2nc1C	52*	39*	10%	25%	-32%
Cc1cccc(C)c1OCC(=O)Nc1nnc(C2CCCO2)s1 (configuration not stated)	-4	-9	5%	14%	-2%
CC(C)Cn1c2c(c(=O)[nH]c1=O)C(C(F)(F)F)(C(F)(F)F)N=C(CCC1CCCCC1)N2	-5	-7	0%	9.3µM*	11%
CC(C)C[C@H](NC(=O)OC(C)(C)C)c1nnc(SCc2ccccc2)o1	37	0	.	8.3µM*	-6%
COc1ccc2occ(C(=O)c3coc4ccc(O)c(CN(C)C)c34)c2c1	31	4	.	8.3µM*	-4%
CC1(c2ccccc2)CC(C)(C)N(C(=O)C2CCCO2)c2ccccc21 (configuration not stated)	-9	4	2.3µM*	.	-95%
O=C(NCC1CCCN(C(=O)CN2CCCCC2)C1)c1ccccc1Cl (configuration not stated)	31	26*	18%	8%	0%
Cc1nnc(NCCc2ccccc2)c2ccccc12	132*	42*	34%	115%	-6%
O=S(=O)(NCc1cccs1)c1ccc(Br)s1	-8	-1	21%	15%	-15%
C=CCOC(=O)C1=C[C@H](c2ccc(C(F)(F)F)cc2)[C@@H](CCCO)[C@H](OCC)O1	-11	0	9.3µM*	?	2%
Cc1c(NC(=O)Nc2ccc3c(c2)OCO3)c(=O)n(-c2ccccc2)n1C	-10	0	40%	18%	5%
Cc1ccc2c(c1)N(C(=O)CCC(=O)N1CCN(c3ccccn3)CC1)CC(C)O2 (configuration not stated)	-4	1	?	-30%	-26%
COC(=O)c1ccc(NC(=O)C(=O)NCC2CCCO2)cc1 (configuration not stated)	13	0	68%	45%	11%
OCC1(CCOc2ccccc2)CCN(Cc2ccc(OC(F)F)cc2)CC1	-7	2	10µM*	8%	-3%
COc1cc(NC(=O)Cn2nc(C(F)(F)F)c3c2CCCC3)cc(OC)c1OC	-22	-3	.	10µM*	-7%
CCc1ccc(C(=O)NCc2cnn(C)c2)s1	37*	24	4%	14%[5.75 µM]	.
CCn1c(SCc2nc3scc(-c4ccccc4)c3c(=O)[nH]2)nnc1-c1ccc(Cl)cc1	-1	1	0%	-20%	-10%
COc1cccc(CNC2CCCc3ccccc32)c1OC (configuration not stated)	-12	-5	2.9µM*	-9%	.
COc1cccc(/C=N/Nc2nnc(C)n2N)c1O	19	17	8%	-26%	-6%
N/C(=N\OC(=O)Nc1ccccc1)c1ncc(C(F)(F)F)cc1Cl	53*	20*	8%	.	-11%
COc1ccc(CNC(=O)CSc2nnc(C3CC3)n2C2CC2)cc1	.	.	13%	?	.
COc1ccc(CSc2nc3ccccc3c(=O)n2CCCN2CCOCC2)cc1F	31	9	8.3µM*	?	.
COc1ccc2c(c1)C(c1cccs1)=NNC(c1ccncc1)=N2	-14	-4	?	-4%	7%
